Records with an inconclusive call do not appear. The source made the active and inactive calls.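 The calls were made as follows, unless noted: active = binding below the plate cutoff, the plate median minus 3 SD, with a reading above zero; inconclusive = below the plate cutoff but reading exactly zero; inactive = the rest.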

A short description of assay [1]: rapamycin-like changes in RPL19A-GFP expression – cell-based, S. cerevisiae, multiplex flow cytometry, primary screen (AID 1862; in the data active = percent of DMSO control GFP below about 86%;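 also: lower values mimic rapamycin by blocking the RPL19A rise seen in DMSO cells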). The settings on record: S. cerevisiae RPL19A-GFP strain, flow cytometry fluorescence, 3 h; at 10 µM; stronger effect = lower value. On the technique in general: A flow cytometer gives signals particle by particle.
A short description of assay [2]: TOR pathway GLN3 branch reporter MEP2-GFP changes – S. cerevisiae, multiplex flow cytometry, primary screen (AID 1867;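 active = GFP response, as percent of the DMSO control, above the screen-wide mean plus 3 SD, about 139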;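 also: median GFP channel fluorescence of barcode-gated MEP2-GFP cells measured by flow cytometry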). As to conditions: S. cerevisiae MEP2-GFP strain, 3 h, at 10 µM, stronger effect = higher value, 100% means same as DMSO wells.
A short description of assay [3]: TOR pathway RTG branch CIT2 reporter changes – S. cerevisiae, GFP fusion, multiplex flow cytometry, primary screen (AID 1870;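 active = percent response above a set limit, the screen-wide mean plus 3 SD, cut at about 130% in these data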;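 also: barcoded CIT2-GFP strain pooled with four other GFP strains with rapamycin as positive control; median GFP fluorescence per well over plate mean of DMSO wells so 100% = DMSO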). As to conditions: S. cerevisiae CIT2-GFP expression, 3 h, at 10 µM, stronger effect = higher value.
Assay [4] is described as follows: TOR pathway LAP4-GFP level changes – S. cerevisiae, multiplex flow cytometry, primary screen (AID 1873;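 active = GFP signal, as percent of the solvent control, above the screen mean plus 3 SD, about 149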). As to conditions: S. cerevisiae LAP4-GFP expression, 3 h, at 10 µM, stronger effect = higher value.
Assay [5] in a line: yeast AGP1-GFP level changes, GLN3 branch – cell-based, multiplex flow cytometry, S. cerevisiae, primary screen (AID 1887;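 active = GFP signal above the screen-wide mean plus 3 SD, that is over about 124.5% of the solvent control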;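 also: AGP1-GFP fusion strain of S. cerevisiae within a five-strain barcoded multiplex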). The settings on record: 3 h, at 10 µM, stronger effect = higher value.
Assay [6] is described as follows: reduced mouse 2C T cell binding to pMHC/ICAM-1 vesicles – MLPCN validation set, flow cytometry, LFA-1/ICAM-1 modulator project, pilot screen (AID 2523;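 active = response below a set limit, under 55% cells CD8-positive and vesicle-bound, and CD8 cells' 90th-percentile brightness under 279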;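 as to vesicle binding response: mean PE anti-B7-1 fluorescence of CD8+ cells relative to row control; 100% = QL9-loaded vesicles with DMSO vehicle in the same plate row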). The settings on record: 2C mouse CD8+ T cells, at 7 µM, stronger effect = lower value; double positive events: measured here: CD8+/vesicle+ event percentage.
For assay [7], the target named is Integrin beta-1 (Homo sapiens) + Integrin alpha-4 (Homo sapiens) (UniProt P13612+P05556). The assay can be described thus: alpha4beta1 integrin LIBS antibody binding reduction – U937 cells, HUTS-21 mAb, flow cytometry, validation set, VLA-4 allosteric modulator project, pilot screen (AID 2674;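 active = inhibition above 50%, about 3 SD of the validation set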;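 also: antibody binding induced by the VLA-4 ligand LDV present at three times its Kd; 0% = LDV ligand with antibody and no compound and 100% = antibody without LDV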). As to conditions: HUTS-21 LIBS mAb binding, at 6.7 µM, stronger effect = higher value, binding induced by LDV ligand.
Sequence of Integrin beta-1 (Homo sapiens) + Integrin alpha-4 (Homo sapiens) (P05556 whole entry, looked up): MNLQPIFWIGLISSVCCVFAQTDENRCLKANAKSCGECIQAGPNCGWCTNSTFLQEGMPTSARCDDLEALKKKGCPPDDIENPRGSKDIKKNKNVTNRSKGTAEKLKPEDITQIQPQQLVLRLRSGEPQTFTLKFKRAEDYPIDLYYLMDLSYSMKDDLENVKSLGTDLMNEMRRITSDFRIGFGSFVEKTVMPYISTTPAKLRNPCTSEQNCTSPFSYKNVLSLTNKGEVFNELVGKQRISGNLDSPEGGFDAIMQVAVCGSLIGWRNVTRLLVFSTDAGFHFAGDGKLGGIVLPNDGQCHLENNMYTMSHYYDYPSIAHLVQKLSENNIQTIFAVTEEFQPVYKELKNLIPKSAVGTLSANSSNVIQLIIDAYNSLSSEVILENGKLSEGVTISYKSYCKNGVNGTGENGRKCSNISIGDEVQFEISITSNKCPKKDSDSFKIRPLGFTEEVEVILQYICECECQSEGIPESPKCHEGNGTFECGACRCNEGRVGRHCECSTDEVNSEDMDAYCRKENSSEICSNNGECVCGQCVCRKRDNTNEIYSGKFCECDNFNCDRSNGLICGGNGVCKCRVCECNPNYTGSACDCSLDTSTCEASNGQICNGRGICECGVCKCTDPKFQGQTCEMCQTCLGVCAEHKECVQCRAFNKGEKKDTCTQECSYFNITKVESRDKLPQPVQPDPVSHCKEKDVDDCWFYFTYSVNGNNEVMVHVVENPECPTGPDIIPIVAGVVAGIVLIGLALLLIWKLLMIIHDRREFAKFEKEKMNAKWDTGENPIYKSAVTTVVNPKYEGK
Sequence of Integrin beta-1 (Homo sapiens) + Integrin alpha-4 (Homo sapiens) (P13612 whole entry, looked up): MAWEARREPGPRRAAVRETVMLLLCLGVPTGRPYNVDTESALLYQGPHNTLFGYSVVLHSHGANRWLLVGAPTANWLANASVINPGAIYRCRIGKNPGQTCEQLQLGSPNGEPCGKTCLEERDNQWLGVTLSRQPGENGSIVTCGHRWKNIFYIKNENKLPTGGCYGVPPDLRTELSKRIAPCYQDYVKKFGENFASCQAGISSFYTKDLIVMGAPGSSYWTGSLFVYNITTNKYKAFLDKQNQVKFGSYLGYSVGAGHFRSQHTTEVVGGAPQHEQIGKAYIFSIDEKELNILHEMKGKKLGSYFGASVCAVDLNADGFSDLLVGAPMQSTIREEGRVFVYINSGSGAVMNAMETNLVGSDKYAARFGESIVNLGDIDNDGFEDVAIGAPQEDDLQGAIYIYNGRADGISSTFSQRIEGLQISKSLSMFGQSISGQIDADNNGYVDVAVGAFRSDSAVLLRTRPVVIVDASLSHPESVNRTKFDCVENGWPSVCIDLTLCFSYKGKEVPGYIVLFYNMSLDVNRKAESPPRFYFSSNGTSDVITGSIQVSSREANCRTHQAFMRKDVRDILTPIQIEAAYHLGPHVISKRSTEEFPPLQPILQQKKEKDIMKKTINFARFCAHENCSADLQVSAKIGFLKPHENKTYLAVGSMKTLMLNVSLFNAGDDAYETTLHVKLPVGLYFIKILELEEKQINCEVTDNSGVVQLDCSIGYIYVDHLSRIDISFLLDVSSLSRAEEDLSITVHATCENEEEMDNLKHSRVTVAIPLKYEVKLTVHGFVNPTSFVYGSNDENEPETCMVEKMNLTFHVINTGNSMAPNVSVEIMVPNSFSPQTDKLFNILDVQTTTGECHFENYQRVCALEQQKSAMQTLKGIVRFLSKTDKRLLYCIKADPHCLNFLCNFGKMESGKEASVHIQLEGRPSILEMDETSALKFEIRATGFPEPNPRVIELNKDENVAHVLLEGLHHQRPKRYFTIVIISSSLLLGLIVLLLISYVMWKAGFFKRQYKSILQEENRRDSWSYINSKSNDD

The nature of assay [8]: calorie-restriction mimetic ROS inhibitors, yeast – validation compound set, pilot screen (AID 2706;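 active = superoxide response below 65% of plate, a cut near 3 SD across the whole screen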;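 also: yeast exposed to compound for one week at 30 degrees C before staining; 100% = mean of all compound wells on the same plate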). As to conditions: S. cerevisiae aging, superoxide DHE fluorescence; at 10 µM, stronger effect = lower value.
Assay [9] has as its target Beta-adrenergic receptor kinase 1 (Homo sapiens) (UniProt P25098). Put plainly: GRK2 binders displacing RNA aptamer, biochemical, validation, human GRK2, bead flow cytometry (AID 488806;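 active = aptamer binding inhibition above 30%, about 3 SD of noise from non-fluorescent compounds; inactive = inhibition at or below 30%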). As to conditions: bead-bound GRK2, FAM-aptamer displacement, at 10 µM, stronger effect = higher value.
The target in assay [10] is AP-2 complex subunit beta (Homo sapiens) (UniProt P63010). The assay can be described thus: beta-arrestin/AP2 interaction blockers – biochemical, validation set, GST-AP2 beads, flow cytometry, pilot screen (AID 504541;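 active = inhibition above 54%, about 3 SD of non-fluorescent compounds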;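 also: AP2 carries R879A mutation and is captured from E. coli lysate; bead-bound FITC arrestin peptide fluorescence measuring arrestin peptide binding to AP2; 0% = DMSO wells and 100% = excess unlabeled arrestin peptide control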). The settings on record: FITC arrestin peptide, at 10 µM, stronger effect = higher value, AP2 beta2 appendage fragment, R879A mutant.
Sequence of AP-2 complex subunit beta (Homo sapiens) (P63010 whole entry, looked up, the tested form may be a part, one chain of several): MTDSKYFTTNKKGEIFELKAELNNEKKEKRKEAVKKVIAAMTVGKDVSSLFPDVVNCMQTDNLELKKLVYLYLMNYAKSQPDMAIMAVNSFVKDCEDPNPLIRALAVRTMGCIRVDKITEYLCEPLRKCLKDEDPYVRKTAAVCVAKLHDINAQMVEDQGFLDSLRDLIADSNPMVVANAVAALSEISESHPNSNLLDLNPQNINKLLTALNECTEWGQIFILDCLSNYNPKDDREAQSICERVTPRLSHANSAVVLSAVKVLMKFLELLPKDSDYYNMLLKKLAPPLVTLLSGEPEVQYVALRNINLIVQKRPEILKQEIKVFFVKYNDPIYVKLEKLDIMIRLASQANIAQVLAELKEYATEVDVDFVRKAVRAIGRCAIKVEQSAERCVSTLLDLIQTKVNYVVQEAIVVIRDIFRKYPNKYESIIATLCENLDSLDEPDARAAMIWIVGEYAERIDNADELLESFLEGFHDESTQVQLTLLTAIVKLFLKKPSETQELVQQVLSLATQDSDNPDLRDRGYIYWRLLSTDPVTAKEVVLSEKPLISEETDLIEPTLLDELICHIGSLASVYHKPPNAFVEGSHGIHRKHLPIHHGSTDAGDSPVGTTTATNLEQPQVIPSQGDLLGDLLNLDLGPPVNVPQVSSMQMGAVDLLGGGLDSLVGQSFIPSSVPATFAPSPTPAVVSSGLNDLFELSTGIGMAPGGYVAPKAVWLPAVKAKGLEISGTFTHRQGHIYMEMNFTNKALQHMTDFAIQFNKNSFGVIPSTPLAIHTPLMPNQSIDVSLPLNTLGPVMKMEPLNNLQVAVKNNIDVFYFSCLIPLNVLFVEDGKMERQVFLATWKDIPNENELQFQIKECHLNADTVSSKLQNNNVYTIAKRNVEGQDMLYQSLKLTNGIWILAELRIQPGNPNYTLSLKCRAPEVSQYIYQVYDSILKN
A short description of assay [11]: cytosolic pH regulators acting via V-ATPase – S. cerevisiae, pHLuorin, HTS validation (AID 504600; in the data active = response above about 15%;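 also: plate controls were DMSO for no effect and reference compound for full effect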). The settings on record: V-ATPase proton transport, at 10 µM, stronger effect = higher value.
The subject of assay [12] is anti-desmoglein-3 scFv antibody binding to human DSG3. The assay can be described thus: blockers of pathogenic pemphigus antibody–desmoglein-3 binding – biochemical, validation compound set, bead-based, flow cytometry, pilot screen (AID 588368).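 Also: signal is the median channel fluorescence of bead-bound GFP antibody.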 The settings on record: Protein G beads, DSG3-Fc, scFv-GFP binding, at 10 µM, stronger effect = lower value.
The nature of assay [13]: Nile Red efflux blockade in pump-expressing yeast – validation compound set, multiplex, phenotypic, pilot screen (AID 588506;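 active = efflux inhibition above 0.42, the validation set average plus 4 SD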;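 also: Nile Red retained in cells so higher fluorescence means more efflux inhibition; 0 = negative control wells and 1 = enniatin B 25 µM full block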). As to conditions: S. cerevisiae pump-expressing triplex, Nile Red efflux flow cytometry; at 10 µM; stronger effect = higher value; the pumps come from Candida albicans.
Assay [14] deals with ATP-binding cassette sub-family B member 6 (Homo sapiens) (UniProt Q9NP58). Put plainly: blockers of ABCB6-driven porphyrin uptake – K562-ABCB6 cells, flow cytometry, validation set, pilot screen (AID 588550;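 active = inhibition above the screen-wide mean plus 3 SD, about 51%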;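 also: 0% = DMSO wells and 100% = benzethonium chloride 70 µM positive control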). The settings on record: K562-ABCB6 porphyrin accumulation, 1 h, at 10 µM, stronger effect = higher value.
Sequence of ATP-binding cassette sub-family B member 6 (Homo sapiens) (Q9NP58 whole entry, looked up): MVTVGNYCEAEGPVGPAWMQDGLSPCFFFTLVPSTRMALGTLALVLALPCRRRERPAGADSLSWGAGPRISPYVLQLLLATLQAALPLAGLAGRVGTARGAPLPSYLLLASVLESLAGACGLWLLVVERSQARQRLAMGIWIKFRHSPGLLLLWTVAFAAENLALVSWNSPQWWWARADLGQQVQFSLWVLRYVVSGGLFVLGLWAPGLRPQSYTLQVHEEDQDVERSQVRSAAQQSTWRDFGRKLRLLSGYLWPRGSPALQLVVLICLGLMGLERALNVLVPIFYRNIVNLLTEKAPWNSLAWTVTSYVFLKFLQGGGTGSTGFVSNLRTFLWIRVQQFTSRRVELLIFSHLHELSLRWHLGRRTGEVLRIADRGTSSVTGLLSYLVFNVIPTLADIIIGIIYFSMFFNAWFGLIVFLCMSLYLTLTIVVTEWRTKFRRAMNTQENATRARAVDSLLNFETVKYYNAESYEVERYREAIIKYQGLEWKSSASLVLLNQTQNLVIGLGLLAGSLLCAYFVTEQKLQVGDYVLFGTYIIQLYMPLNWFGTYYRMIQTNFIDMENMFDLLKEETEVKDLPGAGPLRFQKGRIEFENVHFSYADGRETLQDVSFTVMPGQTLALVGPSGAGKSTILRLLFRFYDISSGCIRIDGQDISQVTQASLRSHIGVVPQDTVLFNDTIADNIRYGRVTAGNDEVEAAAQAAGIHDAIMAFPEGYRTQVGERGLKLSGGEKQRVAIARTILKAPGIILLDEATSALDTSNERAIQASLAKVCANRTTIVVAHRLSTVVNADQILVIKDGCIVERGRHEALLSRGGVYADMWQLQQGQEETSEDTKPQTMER
A short description of assay [15]: AML differentiation inducers, ER-HoxA9 marrow cells – cell-based, GFP/MAC1 double positive, flow cytometry, validation set, primary screen (AID 588685;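 active = differentiation response of at least 50%, scaled between solvent and reference control, from cells with both markers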;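 also: compound exposure lasts four days before antibody staining and flow analysis; 0% = DMSO wells and 100% = 5 µM fulvestrant positive control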). As to conditions: stronger effect = higher value, normalized: vehicle 0, fulvestrant 100.

Sequence of Beta-adrenergic receptor kinase 1 (Homo sapiens) (P25098 whole entry, looked up): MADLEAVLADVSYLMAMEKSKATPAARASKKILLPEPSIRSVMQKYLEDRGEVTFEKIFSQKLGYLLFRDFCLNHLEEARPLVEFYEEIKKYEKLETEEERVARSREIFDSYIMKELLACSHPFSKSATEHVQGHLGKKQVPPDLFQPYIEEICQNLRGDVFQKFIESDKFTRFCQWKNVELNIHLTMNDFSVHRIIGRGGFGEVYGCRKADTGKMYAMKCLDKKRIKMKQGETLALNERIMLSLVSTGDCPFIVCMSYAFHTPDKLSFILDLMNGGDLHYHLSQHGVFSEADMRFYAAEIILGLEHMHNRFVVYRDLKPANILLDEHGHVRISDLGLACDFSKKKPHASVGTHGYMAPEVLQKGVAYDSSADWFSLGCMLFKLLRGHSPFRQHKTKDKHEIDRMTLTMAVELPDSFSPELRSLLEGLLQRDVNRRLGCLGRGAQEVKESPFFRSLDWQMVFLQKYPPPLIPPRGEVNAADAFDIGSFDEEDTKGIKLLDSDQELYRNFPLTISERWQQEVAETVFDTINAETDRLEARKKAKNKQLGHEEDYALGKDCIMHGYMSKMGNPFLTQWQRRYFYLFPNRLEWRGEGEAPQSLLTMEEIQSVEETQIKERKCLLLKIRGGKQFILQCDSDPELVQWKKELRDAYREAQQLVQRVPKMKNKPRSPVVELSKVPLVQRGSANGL

For the compound `CC#C[C@]1(O)CC[C@H]2[C@@H]3CCC4=CC(=O)CCC4=C3[C@@H](c3ccc(N(C)C)cc3)C[C@@]21C`, the percent of DMSO control GFP in [1] is 103% (inactive). Further, the figures for the GFP response vs DMSO in assay [2] and in [4] were 103% (inactive) and 87.3% (inactive), respectively. Moreover, the percent response of DMSO control in assay [3] is 110% (inactive). The GFP response, % of DMSO in assay [5] is 102% (inactive). This compound also registered a double positive events in assay [6] of 56.3%. Further, the vesicle binding response in assay [6] was 187% (inactive). The inhibition was -10.5% (inactive) in assay [7], 25.2% (inactive) in [10] and 3% (inactive) in assay [14]. In addition, the superoxide response (% of plate) in assay [8] is 94.9% (inactive). Besides, in [9], the aptamer binding inhibition is 9% (inactive). In assay [11], the response is 0.03% (inactive). Besides, the binding (% of control) in assay [12] is 94.6% (inactive). In assay [13], the efflux inhibition (fraction of control) was -0.16 (inactive). Further, the differentiation response in assay [15] is -16.4% (inactive).
For the compound `NC(=O)OCC(COC(N)=O)c1ccccc1`, the percent of DMSO control GFP in assay [1] was 104% (inactive). The GFP response vs DMSO was 98.9% (inactive) in assay [2] and 92.3% (inactive) in assay [4]. Moreover, the percent response of DMSO control in assay [3] was 102% (inactive). In addition, the GFP response, % of DMSO in assay [5] was 103% (inactive). The compound also had a double positive events in [6] of 58.1%. In [6], the vesicle binding response was 160% (inactive). The inhibition was 1.62% (inactive) in assay [7], -15.7% (inactive) in assay [10] and 5% (inactive) in assay [14]. For the same compound, the superoxide response (% of plate) in assay [8] is 92.5% (inactive). In addition, the aptamer binding inhibition in assay [9] is 4% (inactive). The response in assay [11] is -9.57% (inactive). For the same compound, in assay [12], the binding (% of control) was 103% (inactive). Moreover, the efflux inhibition (fraction of control) in assay [13] is -0.09 (inactive). The differentiation response in [15] is -1.82% (inactive).
In the case of `COc1ccc2[nH]cc(CCNC(=O)C3CCCNC3=O)c2c1` (stereo not given), the percent of DMSO control GFP in assay [1] was 103% (inactive). Further, the GFP response vs DMSO in assay [2] was 97.9% (inactive); in [4], 104% (inactive). Besides, the percent response of DMSO control in assay [3] is 104% (inactive). For the same compound, in [5], the GFP response, % of DMSO is 105% (inactive). The compound also displayed a double positive events in [6] of 57.5%. The vesicle binding response in assay [6] is 218% (inactive). The inhibition is -2.11% (inactive) in assay [7], -18.5% (inactive) in assay [10] and 7% (inactive) in assay [14]. In addition, the superoxide response (% of plate) in [8] was 100% (inactive). Moreover, the aptamer binding inhibition in assay [9] was -7% (inactive). In addition, in [11], the response was 2.02% (inactive). The binding (% of control) in assay [12] was 103% (inactive). In addition, in assay [13], the efflux inhibition (fraction of control) was -0.24 (inactive). Further, the differentiation response in assay [15] was 6.26% (inactive).
With `COc1ccc(CC(=O)c2c(O)cc(O)cc2O)cc1OC`, the percent of DMSO control GFP in assay [1] is 103% (inactive). In addition, the results for the GFP response vs DMSO in assay [2] and in assay [4] were 110% (inactive) and 101% (inactive), respectively. The percent response of DMSO control in assay [3] is 98.8% (inactive). Besides, in [5], the GFP response, % of DMSO is 97.5% (inactive). In assay [6], this compound came in with a double positive events of 58.4%. The vesicle binding response in [6] is 171% (inactive). For the same compound, the inhibition in [7] was 1.62% (inactive); in assay [10] it was 49.5% (inactive); in assay [14], 3% (inactive). For the same compound, in assay [8], the superoxide response (% of plate) was 102% (inactive). For the same compound, in assay [9], the aptamer binding inhibition was 1% (inactive). The response in assay [11] is -6.13% (inactive). The binding (% of control) in assay [12] was 100% (inactive). For the same compound, in [13], the efflux inhibition (fraction of control) is 0.18 (inactive). Further, the differentiation response in [15] was 27.2% (inactive).
Turning to `C=CCc1cccc2cc(C(=O)Nc3ccc(CC(=O)O)cc3)c(=O)oc12`, the percent of DMSO control GFP in assay [1] is 98.6% (inactive). The GFP response vs DMSO in assay [2] was 106% (inactive); in [4], 100% (inactive). Moreover, in assay [3], the percent response of DMSO control is 94.9% (inactive). Further, the GFP response, % of DMSO in assay [5] was 97.8% (inactive). The same compound gave a double positive events in assay [6] of 63.1%. Also, in assay [6], the vesicle binding response is 207% (inactive). Besides, the inhibition is -2.11% (inactive) in assay [7], 28.6% (inactive) in assay [10] and 5% (inactive) in [14]. The superoxide response (% of plate) in assay [8] was 141% (inactive). In addition, the aptamer binding inhibition in [9] was 2% (inactive). Moreover, in assay [11], the response is -3.63% (inactive). For the same compound, in assay [12], the binding (% of control) was 100% (inactive). In [13], the efflux inhibition (fraction of control) was 0.1 (inactive). Besides, the differentiation response in [15] is 7.87% (inactive).

The term inhibition denotes the drop in the measured response relative to a control, in per cent.

(Values after PubChem BioAssay.)
